Hit rate of the full screen: of about 52,000 compounds, about 4,300 (8.3%) were called active. This is one part of a sample in which actives are shown more often than they occur. Cut-off read from the data, not from the text of the source: active = survival mostly below about 52% (no sharp cut-off); inactive = mostly above about 56%.

For this assay, the system named is DeltatarO mutant. The experiment in a line: S. aureus survival, RN4220 and DeltatarO strains – OD600, teichoic acid synthesis inhibitors, primary screen (AID 463173). Particulars: S. aureus RN4220 wild type/DeltatarO growth, OD600, 18 h, stronger effect = lower value, screened at 18.75 µg/mL (by protocol).
Take `Cc1ccc(C(=O)CC2(O)C(=O)N(Cc3ccccc3F)c3ccccc32)cc1` (configuration not stated): the survival was 60% (inactive).

As for `Cc1ccc2c(c1)c1c(c(=O)n(Cc3ccccc3)c(=O)n1Cc1cccc(F)c1)n2C`, the survival is 89% (inactive).

Take `COc1cccc(CNc2sc3c(c2C(=O)Nc2ccc(OC)cc2OC)CCC3)c1`: the survival is 99% (inactive).

As to `O=C(Cc1ccccc1)NC1CCS(=O)(=O)C1` (configuration not stated), the survival is 97% (inactive).

Take `Cc1nn2c(-c3ccccc3)cc(-c3ccccc3)nc2c1-c1ccc(Cl)cc1`: the survival is 78% (inactive).

For `O=C(Nc1cccc(F)c1F)C1CCN(c2ncccn2)CC1`, the survival is 62% (inactive).

On to `COc1ccc(-n2nc3ccc(NC(=O)COc4ccc(C)c(C)c4)cc3n2)cc1`, for which the survival is 56% (inactive).

Take `Oc1c(C(c2ccccc2)N2CCN(Cc3ccccc3)CC2)sc2nc(-c3ccco3)nn12` (configuration not stated): the survival is 37% (active).

Turning to `COc1ccc(C2=NC(C)(C)N(CC(=O)Nc3ccc(F)c(F)c3)C2=O)cc1`, the survival was 92% (inactive).

Consider `COc1ccc(C(=O)COC(=O)c2cc(-c3ccccc3)nc3c(C)cccc23)cc1`, for which the survival was 64% (inactive).

For the compound `CCOc1ccc(NS(=O)(=O)c2ccc3nc(-c4ccccc4)[nH]c3c2)cc1`, the survival is 64% (inactive).

Turning to `Cc1ccc(C(C(=O)NC2CCCCC2)N(C)Cc2ccccc2)cc1` (configuration not stated), the survival is -3% (active).

As for `COc1ccc(C)cc1Nc1nc(-c2cccc(Cl)c2)c2c(n1)-c1ccccc1OC2`, the survival was 68% (inactive).

As for `Cc1n[nH]c(=S)n1CC1CCCO1` (configuration not stated), the survival was 77% (inactive).

Turning to `CC(=O)c1ccc(NC(=O)c2cc(-c3ccc4c(c3)OCO4)on2)cc1`, the survival is 67% (inactive).

With `Cc1oc2ccc(O)c(CN(C)Cc3ccccc3)c2c1C(=O)Nc1ccccc1`, the survival was 92% (inactive).

In the case of `O=C(NCc1cccs1)c1ccc(Cn2c(SCc3ccccc3)nc3cccnc32)cc1`, the survival is 71% (inactive).

Regarding `CCN(CC)Cc1ccc(C(=O)O)o1`, the survival is 97% (inactive).

Turning to `Cc1ccc2nc(-c3ccc(NC(=O)COc4ccccc4C(C)(C)C)cc3)sc2c1`, the survival is 114% (inactive).

With `CCCOc1ccc(Cn2c(=O)sc3ccccc32)cc1`, the survival is -1% (active).

For the compound `Nc1cccc(-c2cn3ccccc3n2)c1`, the survival is 96% (inactive).

As to `O=C(NCc1ccc(Cl)cc1)C(=O)NCC(c1cccnc1)N1CCN(c2ccccc2)CC1` (configuration not stated), the survival was 47% (inactive).

As to `Cn1c(=N)n(CC(=O)c2ccc(-c3ccccc3)cc2)c2ccccc21`, the survival is 106% (inactive).

As to `CCCC(=O)Nc1nnc(S(=O)(=O)N2CCCCCC2)s1`, the survival is 91% (inactive).

Consider `CN(C)c1ccc(CNC(=O)CCCN2C(=O)CCn3nc(-c4cn(C)c5ccccc45)cc32)cc1`, for which the survival was 17% (active).

For `CC(C)(C)c1ccc(-c2noc(CCC(=O)Nc3cccc(Cl)c3)n2)cc1`, the survival was 87% (inactive).

`Cc1ccc(NC(=O)CCS(=O)(=O)c2cccc3nsnc23)c(C)c1`: the survival is 61% (inactive).

In the case of `O=C1/C(=C\c2cccnc2)SC(=S)N1C1CCS(=O)(=O)C1` (configuration not stated), the survival is 93% (inactive).

Take `COc1ccccc1N1CCN(c2ncnc3c2nc2n3CCCC2)CC1`: the survival was 67% (inactive).

Regarding `CCCCN(CC)C(=O)CCCn1c(=O)c2cccn2c2ccccc21`, the survival was 49% (active).

`CC(C)(C)C(=O)NCCc1nc2ccccc2n1CCCCOc1ccccc1`: the survival was 41% (active).

On to `Cc1cccc(C(=O)NCC(c2ccc3c(c2)OCO3)N2CCOCC2)c1` (configuration not stated), for which the survival was 73% (inactive).

With `Clc1ccc(Nc2nc(-c3ccccc3)c3ccccc3n2)c(Cl)c1`, the survival is 72% (inactive).

For `Cc1ccc(-c2nc(NC(=O)CSc3ccc4ccccc4n3)ns2)cc1`, the survival was 77% (inactive).

For `COCCn1c(C)cc(O)c(C(c2ccccc2Cl)N2CCN(c3ccccc3)CC2)c1=O` (configuration not stated), the survival is 87% (inactive).

Turning to `COCCn1c(SCC(=O)c2ccccc2)nc2cc(C(=O)NC3CCCC3)ccc2c1=O`, the survival was 87% (inactive).

As for `CCc1cccc(NC(=O)CSc2ncc3c(n2)-c2ccccc2N(Cc2ccccc2C)S3(=O)=O)c1`, the survival was 8% (active).

As to `CCSc1nnc2c(n1)OC(c1ccc(C)cc1)N(C(C)=O)c1ccccc1-2` (configuration not stated), the survival is 55% (inactive).

Take `COc1ccc(-c2nnn3c2nc(NCc2ccccc2)c2ccccc23)cc1`: the survival was 89% (inactive).

Regarding `Cc1cc(NC(=O)OC2CCCC2)ccc1NC(=O)OC1CCCCC1`, the survival was 75% (inactive).

As for `CCCN(CCC)c1cc(C)nc2nc(-c3ccc(Cl)cc3)nn12`, the survival is 52% (inactive).

As to `O=C(Nc1ccc(Cl)cc1Cl)c1cc(S(=O)(=O)NCc2ccc3c(c2)OCO3)ccc1F`, the survival is 94% (inactive).

Take `COc1ccc2nc(SC)nc(C)c2c1`: the survival is 67% (inactive).

As for `CCOC(=O)c1c(NC(=O)/C=C/c2ccc(Cl)cc2)sc2c1CCC(C)C2` (configuration not stated), the survival was 44% (active).

With `CS(=O)(=O)N(CC(=O)O)c1ccc(Cl)cc1`, the survival is 105% (inactive).

Consider `O=S1(=O)c2cccc3cccc(c23)N1Cc1ccccc1F`, for which the survival is 81% (inactive).

As to `CCOc1ccc(NC(=O)C(C)n2c(=O)cc(C)c3c(C)nn(-c4ccccc4)c32)cc1` (configuration not stated), the survival is 83% (inactive).

Turning to `Cn1c(=O)c2c(nc(N3CCOCC3)n2Cc2ccc(Br)cc2)n(C)c1=O`, the survival is 43% (active).

Consider `COc1ccc(S(=O)(=O)NCC(c2ccco2)N2CCN(c3ccc(F)cc3)CC2)cc1` (configuration not stated), for which the survival was 84% (inactive).

Regarding `CCCCN1C(=O)C(O)(CC(=O)c2ccc(CC)cc2)c2cc(Br)ccc21` (configuration not stated), the survival is 32% (active).

For `C=C(C)Cn1c(=O)c2c(nc3n2CCN3c2cc(C)cc(C)c2)n(C)c1=O`, the survival is 81% (inactive).

On to `CCc1ccccc1NC(=O)Cn1nc(C(F)(F)F)c2c1CCCC2`, for which the survival was 77% (inactive).

For the compound `Cc1ccc(C)c(CNC(=O)CN2C(=O)CSc3ccc(S(=O)(=O)N(C)C)cc32)c1`, the survival was 87% (inactive).

Consider `CCc1ccc(S(=O)(=O)c2nnn3c2nc(N(C)Cc2ccccc2)c2cc(Cl)ccc23)cc1`, for which the survival is 82% (inactive).

For the compound `COc1ccc(C(=O)N2CCC(c3ccncc3)CC2)cc1OC`, the survival was -5% (active).

For `CCOC(=O)C1CCN(C(=O)c2ccc3c(=O)n4nc(Nc5ccccc5)sc4nc3c2)CC1`, the survival was 117% (inactive).

Regarding `Cc1cccc(C)c1-n1ncc(C(=O)NCCN2CCN(C)CC2)c1C1CCN(C(=O)OC(C)(C)C)CC1`, the survival is 8% (active).

Consider `Cc1nn(S(=O)(=O)c2ccc(C(C)C)cc2)c(C)c1S(=O)(=O)N1CCCCC1`, for which the survival was 79% (inactive).

For the compound `CCOc1ccc(C(=O)c2cn(CC(=O)Nc3ccc(OC)cc3)c3cc4c(cc3c2=O)OCO4)cc1`, the survival is 69% (inactive).

As to `CCC1SC(C)C/C(=N\O)C1C` (configuration not stated), the survival was 105% (inactive).

Regarding `COc1ccc(CCNC(=O)c2cc3c(-c4ccccc4F)nn(C)c3s2)c(OC)c1`, the survival was 85% (inactive).

`Cc1ccc2c(CC(=O)Nc3c(C(=O)c4ccc(C)c(F)c4)oc4ccccc34)coc2c1`: the survival is 96% (inactive).

On to `COc1ccc(NC(=O)C2CCN(S(=O)(=O)c3c(C)noc3/C=C/c3ccc(C)cc3)CC2)cc1Cl`, for which the survival was 82% (inactive).

Regarding `CCc1ccc(C(=O)CC2(O)C(=O)N(CCc3ccccc3)c3ccc(Cl)cc32)cc1` (configuration not stated), the survival is 19% (active).

Turning to `CCOC(=O)C1CCC(CN(Cc2ccc(OC)cc2)S(=O)(=O)c2ccc(F)c(C(=O)Nc3c(C)cccc3C)c2)CC1` (configuration not stated), the survival was 83% (inactive).

`CC(=O)Nc1ccc(NC(=O)c2c(C)nn(-c3ccccc3)c2-n2cccc2)cc1`: the survival was 84% (inactive).

With `O=c1cc(-c2ccc(F)cc2)nc(SCc2nc(-c3cccc(C(F)(F)F)c3)no2)[nH]1`, the survival was 99% (inactive).

For `Cc1c(Cl)cccc1NC(=O)c1ccc2c(c1)CCCN2S(C)(=O)=O`, the survival is 70% (inactive).

Regarding `CC(Sc1ncc(S(=O)(=O)c2ccc(C(C)C)cc2)c(N)n1)C(=O)Nc1ccccc1` (configuration not stated), the survival is 60% (inactive).

Turning to `CCc1ccccc1NC(=O)[C@@H](c1ccccc1)N1Cc2ccccc2C1=O`, the survival was 4% (active).

`O=C(CCNS(=O)(=O)c1cccc2nonc12)Nc1ccc(F)cc1`: the survival was 45% (active).

In the case of `CCC(C)NC(=O)CSc1nc2cc3c(cc2c(=O)n1CCCCCC(=O)NCc1ccc2c(c1)OCO2)OCO3` (configuration not stated), the survival is 84% (inactive).

Consider `CCC1CCCCN1S(=O)(=O)c1ccc(NC(=O)c2cc(=O)c3c(C)cc(C)cc3o2)cc1` (configuration not stated), for which the survival is 45% (inactive).

For the compound `COCCCn1c(SCC(=O)Nc2ccccc2OC)nc2c(sc3ccccc32)c1=O`, the survival was 77% (inactive).

Consider `COc1ccc(NC(=O)CSc2nnc(NC(=O)Nc3ccccc3)s2)cc1OC`, for which the survival is 86% (inactive).

Turning to `O=C(Cn1c(=O)n(Cc2ccco2)c(=O)c2oc3ccccc3c21)Nc1ccccc1`, the survival is 67% (inactive).

For `CC(=O)Nc1ccc(S(=O)(=O)N2CCN(c3ccc(C)c(C)c3)CC2)cc1`, the survival was 94% (inactive).

As for `CCc1ccc(C(=O)CSc2nc(-c3ccccc3)nc3c2CCCC3)cc1`, the survival was 60% (inactive).

Take `Cc1ccc(S(=O)(=O)NCc2nc(-c3cccc(C)c3)no2)cc1`: the survival is 100% (inactive).

Take `CCC1CN(C(=O)NCc2ccc(C)cc2)c2cc(C)ccc2O1` (configuration not stated): the survival is 54% (inactive).

With `CCCCN(CCCNC(=O)CN1N=C(c2ccc(C)cc2)CCC1=O)c1ccccc1`, the survival is 92% (inactive).

For `Cc1cccc(NC(=O)NC2CC3CCCC(C2)N3CC(C)C)c1` (configuration not stated), the survival is 94% (inactive).

For the compound `Cc1nc2nc(SCC(=O)NCc3ccccc3)nn2c(C)c1Cc1ccccc1`, the survival is 8% (active).

`Cc1cccc(OCC(=O)Nc2nonc2-c2ccc(Br)cc2)c1C`: the survival is 68% (inactive).

`O=C(NCCc1ccc(Cl)cc1)C1CCN(c2ncnc3c2nc2n3CCCCC2)CC1`: the survival is 89% (inactive).

On to `Cn1c(CCNC(=O)c2ccco2)nc2cc(NC(=O)COc3ccc(Cl)cc3)ccc21`, for which the survival is 58% (inactive).

For the compound `COc1ccc(OC)c(NC(=O)c2ccc3c(SCC(=O)O)c4c(nc3c2)CCCC4)c1`, the survival was 64% (inactive).

As for `CCNC(=O)c1c(C)oc2ncn(C)c(=O)c12`, the survival was 91% (inactive).

In the case of `N#CC(C#N)=Cc1ccc(-c2ccc3c(c2)COC3=O)o1`, the survival is 90% (inactive).

In the case of `COc1ccc(CNC(=O)C(=O)NCC(c2ccco2)S(=O)(=O)c2cccs2)cc1` (configuration not stated), the survival is 60% (inactive).

`CCOc1ccccc1NC(=O)Cn1c(=O)n(Cc2ccccc2)c(=O)c2c(C)c(C)sc21`: the survival is 66% (inactive).

On to `CCCSc1oc(-c2ccco2)nc1S(=O)(=O)c1ccc(Br)cc1`, for which the survival was 55% (inactive).

For the origin of these results see PubChem BioAssay AID463173 (ICCB-Longwood Screening Facility, Harvard Medical School, 2010).
